Laboratory results published in the supplement of paper PMC4022240.
± gives the standard deviation.

Key:
Assay in all cases: peptide microarray binding signal (635 nm), min-max normalized on array (fraction of array maximum); higher = stronger binding
Settings in all cases: peptide region: H3 112-124
[1] = biological target: T1, HaloTag-ATRX ADD domain (163-292)
T1 chain: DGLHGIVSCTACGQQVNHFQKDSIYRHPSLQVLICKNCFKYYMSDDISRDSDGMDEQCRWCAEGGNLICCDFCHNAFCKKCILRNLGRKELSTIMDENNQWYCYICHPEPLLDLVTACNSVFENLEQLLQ
Outline: (§1)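 Binding signal is the mean intensity of triplicate spots, min-max scaled within each library. Histone 13-mer peptide–cellulose conjugates were spotted in triplicate on nitrocellulose with a Cy3 tracer and blocked overnight at 4°C. Probing lasted 1 h at 4°C, either with biotin-labelled HaloTag reader fusions (10 nM to 1 μM) and streptavidin-Alexa Fluor 647 or with rabbit histone antibodies (1:10,000 to 1:2,000) and anti-rabbit Alexa 647. An Axon GenePix 4000B read signal at 635 nm and misprints at 532 nm.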

[2] = biological target: HaloTag-ING2 PHD (mouse Ing2 200-280)
Outline: as §1

[3] = biological target: anti-H3K4me3 antibody ab8580
Outline: as §1

[4] = biological target: anti-H3K9me3 antibody ab8898
Outline: as §1

[5] = peptide modifications: H3K115me3 H3K122me1, binder concentration: 1:2,000 dilution
[6] = peptide modifications: H3K115me3 H3K122me1, binder concentration: 1:10,000 dilution
[7] = peptide modifications: H3K115me2 H3R116me1, binder concentration: 1:2,000 dilution
[8] = peptide modifications: H3K115me2 H3R116me1, binder concentration: 1:10,000 dilution
[9] = peptide modifications: H3K115me2 H3K122me3, binder concentration: 1:2,000 dilution
[10] = peptide modifications: H3K115me2 H3K122me3, binder concentration: 1:10,000 dilution
[11] = peptide modifications: H3K115me3 H3K122me2, binder concentration: 1:2,000 dilution
[12] = peptide modifications: H3K115me3 H3K122me2, binder concentration: 1:10,000 dilution
[13] = peptide modifications: H3K115me2 H3R116me2s, binder concentration: 1:2,000 dilution
[14] = peptide modifications: H3K115me2 H3R116me2s, binder concentration: 1:10,000 dilution
[15] = peptide modifications: H3K115me2 H3K122ac, binder concentration: 1:2,000 dilution
[16] = peptide modifications: H3K115me2 H3K122ac, binder concentration: 1:10,000 dilution
[17] = peptide modifications: H3K115me2, binder concentration: 1:2,000 dilution
[18] = peptide modifications: H3K115me2, binder concentration: 1:10,000 dilution
[19] = peptide modifications: H3K115me3, binder concentration: 1:2,000 dilution
[20] = peptide modifications: H3K115me3, binder concentration: 1:10,000 dilution
[21] = peptide modifications: H3K115me2 H3K122me2, binder concentration: 1:2,000 dilution
[22] = peptide modifications: H3K115me2 H3K122me2, binder concentration: 1:10,000 dilution
[23] = peptide modifications: H3K115me2 H3R116me2a, binder concentration: 1:2,000 dilution
[24] = peptide modifications: H3K115me2 H3R116me2a, binder concentration: 1:10,000 dilution

B1: H3 112-124 I H A Kme3 R V T I M P Kme D I (peptide)
chain: IHAKRVTIMPKDI
[1]; peptide modifications: H3K115me3 H3K122me1, binder concentration: 50 nM
  peptide microarray binding signal: 0.006489 ± 2.2e-05
[1]; peptide modifications: H3K115me3 H3K122me1, binder concentration: 500 nM
  peptide microarray binding signal: 0.0138 ± 0.00023
[2]; peptide modifications: H3K115me3 H3K122me1, binder concentration: 10 nM
  peptide microarray binding signal: 0.0505 ± 0.0051
[2]; peptide modifications: H3K115me3 H3K122me1, binder concentration: 100 nM
  peptide microarray binding signal: 0.0785 ± 0.0067
[3]; [5]
  peptide microarray binding signal: 0.0317 ± 0.0091
[3]; [6]
  peptide microarray binding signal: 0.0326 ± 0.0097
[4]; [5]
  peptide microarray binding signal: 0.0313 ± 0.0018
[4]; [6]
  peptide microarray binding signal: 0.0119 ± 0.00075

B2: H3 112-124 I H A Kme2 Rme V T I M P K D I (peptide)
chain: IHAKRVTIMPKDI
[1]; peptide modifications: H3K115me2 H3R116me1, binder concentration: 50 nM
  peptide microarray binding signal: 0.00978 ± 0.00067
[1]; peptide modifications: H3K115me2 H3R116me1, binder concentration: 500 nM
  peptide microarray binding signal: 0.0323 ± 0.001
[2]; peptide modifications: H3K115me2 H3R116me1, binder concentration: 10 nM
  peptide microarray binding signal: 0.0352 ± 0.017
[2]; peptide modifications: H3K115me2 H3R116me1, binder concentration: 100 nM
  peptide microarray binding signal: 0.0291 ± 0.0025
[3]; [7]
  peptide microarray binding signal: 0.0244 ± 0.00081
[3]; [8]
  peptide microarray binding signal: 0.0144 ± 0.0052
[4]; [7]
  peptide microarray binding signal: 0.00761 ± 0.0024
[4]; [8]
  peptide microarray binding signal: 0.0104 ± 0.00061

B3: H3 112-124 I H A Kme2 R V T I M P Kme3 D I (peptide)
chain: IHAKRVTIMPKDI
[1]; peptide modifications: H3K115me2 H3K122me3, binder concentration: 50 nM
  peptide microarray binding signal: 0.00401 ± 7.2e-05
[1]; peptide modifications: H3K115me2 H3K122me3, binder concentration: 500 nM
  peptide microarray binding signal: 0.0105 ± 0.00042
[2]; peptide modifications: H3K115me2 H3K122me3, binder concentration: 10 nM
  peptide microarray binding signal: 0.0258 ± 0.0013
[2]; peptide modifications: H3K115me2 H3K122me3, binder concentration: 100 nM
  peptide microarray binding signal: 0.0359 ± 0.0052
[3]; [9]
  peptide microarray binding signal: 0.00289 ± 0.00018
[3]; [10]
  peptide microarray binding signal: 0.00274 ± 0.00017
[4]; [9]
  peptide microarray binding signal: 0.0105 ± 0.0013
[4]; [10]
  peptide microarray binding signal: 0.00536 ± 0.00056

B4: H3 112-124 I H A Kme3 R V T I M P Kme2 D I (peptide)
chain: IHAKRVTIMPKDI
[1]; peptide modifications: H3K115me3 H3K122me2, binder concentration: 50 nM
  peptide microarray binding signal: 0.00464 ± 6.3e-05
[1]; peptide modifications: H3K115me3 H3K122me2, binder concentration: 500 nM
  peptide microarray binding signal: 0.009477 ± 4.6e-05
[2]; peptide modifications: H3K115me3 H3K122me2, binder concentration: 10 nM
  peptide microarray binding signal: 0.0436 ± 0.0022
[2]; peptide modifications: H3K115me3 H3K122me2, binder concentration: 100 nM
  peptide microarray binding signal: 0.0676 ± 0.0025
[3]; [11]
  peptide microarray binding signal: 0.0196 ± 0.00059
[3]; [12]
  peptide microarray binding signal: 0.0182 ± 0.0013
[4]; [11]
  peptide microarray binding signal: 0.0246 ± 0.0043
[4]; [12]
  peptide microarray binding signal: 0.00894 ± 0.00038

B5: H3 112-124 I H A Kme2 Rme2s V T I M P K D I (peptide)
chain: IHAKRVTIMPKDI
[1]; peptide modifications: H3K115me2 H3R116me2s, binder concentration: 50 nM
  peptide microarray binding signal: 0.006426 ± 2.2e-05
[1]; peptide modifications: H3K115me2 H3R116me2s, binder concentration: 500 nM
  peptide microarray binding signal: 0.00905 ± 0.00055
[2]; peptide modifications: H3K115me2 H3R116me2s, binder concentration: 10 nM
  peptide microarray binding signal: 0.0113 ± 0.0004
[2]; peptide modifications: H3K115me2 H3R116me2s, binder concentration: 100 nM
  peptide microarray binding signal: 0.0135 ± 0.00076
[3]; [13]
  peptide microarray binding signal: 0.00383 ± 0.0002
[3]; [14]
  peptide microarray binding signal: 0.00462 ± 0.00022
[4]; [13]
  peptide microarray binding signal: 0.00335 ± 0.00032
[4]; [14]
  peptide microarray binding signal: 0.00236 ± 3.7e-05

B6: H3 112-124 I H A Kme2 R V T I M P Kac D I (peptide)
chain: IHAKRVTIMPKDI
[1]; peptide modifications: H3K115me2 H3K122ac, binder concentration: 50 nM
  peptide microarray binding signal: 0.00357 ± 5.2e-05
[1]; peptide modifications: H3K115me2 H3K122ac, binder concentration: 500 nM
  peptide microarray binding signal: 0.006 ± 0.00044
[2]; peptide modifications: H3K115me2 H3K122ac, binder concentration: 10 nM
  peptide microarray binding signal: 0.0178 ± 0.0029
[2]; peptide modifications: H3K115me2 H3K122ac, binder concentration: 100 nM
  peptide microarray binding signal: 0.0235 ± 0.0049
[3]; [15]
  peptide microarray binding signal: 0.00145 ± 0.00019
[3]; [16]
  peptide microarray binding signal: 0.00188 ± 0.00012
[4]; [15]
  peptide microarray binding signal: 0.00186 ± 0.00037
[4]; [16]
  peptide microarray binding signal: 0.00277 ± 0.00067

B7: H3 112-124 I H A Kme2 R V T I M P K D I (peptide)
chain: IHAKRVTIMPKDI
[1]; peptide modifications: H3K115me2, binder concentration: 50 nM
  peptide microarray binding signal: 0.0058 ± 7e-05
[1]; peptide modifications: H3K115me2, binder concentration: 500 nM
  peptide microarray binding signal: 0.012 ± 0.0003
[2]; peptide modifications: H3K115me2, binder concentration: 10 nM
  peptide microarray binding signal: 0.0144 ± 0.00078
[2]; peptide modifications: H3K115me2, binder concentration: 100 nM
  peptide microarray binding signal: 0.0293 ± 0.0017
[3]; [17]
  peptide microarray binding signal: 0.00506 ± 0.00089
[3]; [18]
  peptide microarray binding signal: 0.00588 ± 0.00054
[4]; [17]
  peptide microarray binding signal: 0.00495 ± 0.00045
[4]; [18]
  peptide microarray binding signal: 0.00479 ± 0.00031

B8: H3 112-124 I H A Kme3 R V T I M P K D I (peptide)
chain: IHAKRVTIMPKDI
[1]; peptide modifications: H3K115me3, binder concentration: 50 nM
  peptide microarray binding signal: 0.00549 ± 0.00022
[1]; peptide modifications: H3K115me3, binder concentration: 500 nM
  peptide microarray binding signal: 0.0171 ± 0.00049
[2]; peptide modifications: H3K115me3, binder concentration: 10 nM
  peptide microarray binding signal: 0.026 ± 0.0073
[2]; peptide modifications: H3K115me3, binder concentration: 100 nM
  peptide microarray binding signal: 0.00872 ± 0.00066
[3]; [19]
  peptide microarray binding signal: 0.0334 ± 0.0055
[3]; [20]
  peptide microarray binding signal: 0.0596 ± 0.027
[4]; [19]
  peptide microarray binding signal: 0.0319 ± 0.041
[4]; [20]
  peptide microarray binding signal: 0.0536 ± 0.0037

B9: H3 112-124 I H A Kme2 R V T I M P Kme2 D I (peptide)
chain: IHAKRVTIMPKDI
[1]; peptide modifications: H3K115me2 H3K122me2, binder concentration: 50 nM
  peptide microarray binding signal: 0.003981 ± 1.6e-05
[1]; peptide modifications: H3K115me2 H3K122me2, binder concentration: 500 nM
  peptide microarray binding signal: 0.00729 ± 0.00043
[2]; peptide modifications: H3K115me2 H3K122me2, binder concentration: 10 nM
  peptide microarray binding signal: 0.0277 ± 0.0045
[2]; peptide modifications: H3K115me2 H3K122me2, binder concentration: 100 nM
  peptide microarray binding signal: 0.0324 ± 0.0023
[3]; [21]
  peptide microarray binding signal: 0.00387 ± 0.0014
[3]; [22]
  peptide microarray binding signal: 0.00382 ± 0.00021
[4]; [21]
  peptide microarray binding signal: 0.0021 ± 6.7e-05
[4]; [22]
  peptide microarray binding signal: 0.002076 ± 1.9e-05

B10: H3 112-124 I H A Kme2 Rme2a V T I M P K D I (peptide)
chain: IHAKRVTIMPKDI
[1]; peptide modifications: H3K115me2 H3R116me2a, binder concentration: 50 nM
  peptide microarray binding signal: 0.00392 ± 0.00012
[1]; peptide modifications: H3K115me2 H3R116me2a, binder concentration: 500 nM
  peptide microarray binding signal: 0.0121 ± 0.00062
[2]; peptide modifications: H3K115me2 H3R116me2a, binder concentration: 10 nM
  peptide microarray binding signal: 0.013 ± 0.0011
[2]; peptide modifications: H3K115me2 H3R116me2a, binder concentration: 100 nM
  peptide microarray binding signal: 0.015 ± 0.0041
[3]; [23]
  peptide microarray binding signal: 0.00655 ± 0.00081
[3]; [24]
  peptide microarray binding signal: 0.00291 ± 6.6e-05
[4]; [23]
  peptide microarray binding signal: 0.00612 ± 0.00057
[4]; [24]
  peptide microarray binding signal: 0.00346 ± 0.00033
